# Data as given in the supplement of paper PMC8728848.
# The sample as a whole holds a higher share of the strongest signals than the screen did.
# B1: RsaA-N-term (Caulobacter crescentus), P35828 (protein)
# chain: MAYTTAQLVTAYTNANLGKAPDAATTLTLDAYATQTQTGGLSDAAALTNTLKLVNSTTAVAIQTYQFFTGVAPSAAGLDFLVDSTTNTNDLNDAYYSKFAQENRFINFSINLATGAGAGATAFAAAYTGVSYAQTVATAYDKIIGNAVATAAGVDVAAAVAFLSRQANIDYLTAFVRANTPFTAAADIDLAVKAALIGTILNAATVSGIGGYATATAAMINDLSDGALSTDNAAGVNLFTAYPSSGVSGSTLSLTTGTDTLTGTANNDTFVAGEVAGDGSGWSHPQFEKGG
# Experiments:
# Assay in all cases: glycan array binding signal (z-score within array); higher = stronger binding
# Conditions in all cases: glycan notation: IUPAC condensed, linker removed
# [1] = target: Fuc(a1-2)Gal(b1-4)Fuc(a1-3)]GlcNAc(b1-2)Man(a1-3)[Fuc(a1-2)Gal(b1-4)[Fuc(a1-3)]GlcNAc(b1-2)Man(a1-6)]Man(b1-4)GlcNAc(b1-4)GlcNAc
# In short: (§1)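 Glycan array binding is given as a within-array Z-score, which can be read as non-binding when negative. The arrays, 3228 of them, came from the Consortium for Functional Glycomics database and were retained only where the protein sequence was available. Z-scores were averaged across arrays of the same protein sequence at different concentrations or buffers and across linkers.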
# [2] = target: Fuc(a1-2)Gal(b1-4)GlcNAc(b1-2)Man(a1-3)[Fuc(a1-2)Gal(b1-4)GlcNAc(b1-2)Man(a1-6)]Man(b1-4)GlcNAc(b1-4)[Fuc(a1-6)]GlcNAc
# In short: as §1
# [3] = target: Fuc(a1-2)Gal(b1-4)[Fuc(a1-3)]GlcNAc(b1-2)[Fuc(a1-2)Gal(b1-4)[Fuc(a1-3)]GlcNAc(b1-4)]Man(a1-3)[Fuc(a1-2)Gal(b1-4)[Fuc(a1-3)]GlcNAc(b1-2)Man(a1-6)]Man(b1-4)GlcNAc(b1-4)GlcNAc
# In short: as §1
# [4] = target: Fuc(a1-2)Gal(b1-4)[Fuc(a1-3)]GlcNAc(b1-3)Gal(b1-4)[Fuc(a1-3)]GlcNAc(b1-3)Gal(b1-4)[Fuc(a1-3)]GlcNAc
# In short: as §1
# [5] = target: Fuc(a1-2)Gal(b1-4)[Fuc(a1-3)]GlcNAc(b1-3)GalNAc
# In short: as §1
# [6] = target: Fuc(a1-2)Gal3S(b1-4)GlcNAc
# In short: as §1
# [7] = target: Fuc(a1-2)[Gal(a1-3)]Gal(b1-3)GalNAc
# In short: as §1
# [8] = target: Fuc(a1-2)[Gal(a1-3)]Gal(b1-3)GlcNAc(b1-2)Man(a1-3)[Fuc(a1-2)[Gal(a1-3)]Gal(b1-3)GlcNAc(b1-2)Man(a1-6)]Man(b1-4)GlcNAc(b1-4)[Fuc(a1-6)]GlcNAc
# In short: as §1
# [9] = target: Fuc(a1-2)[Gal(a1-3)]Gal(b1-4)GlcNAc
# In short: as §1
# [10] = target: Fuc(a1-2)[Gal(a1-4)]Gal(b1-4)GlcNAc
# In short: as §1
# [11] = target: Fuc(a1-2)[GalNAc(a1-3)]Gal(b1-4)GlcNAc(b1-3)Gal(b1-4)GlcNAc(b1-3)Gal(b1-4)GlcNAc
# In short: as §1
# [12] = target: Gal(b1-3)GalNAc(b1-4)[Neu5Ac(a2-3)]Gal(b1-4)Glc
# In short: as §1
# [13] = target: Gal(b1-3)[Neu5Ac(b2-6)]GalNAc
# In short: as §1
# [14] = target: Gal(b1-4)GlcNAc(b1-2)Man(a1-3)[Gal(b1-4)GlcNAc(b1-2)Man(a1-6)][GlcNAc(b1-4)]Man(b1-4)GlcNAc(b1-4)[Fuc(a1-6)]GlcNAc
# In short: as §1
# [15] = target: Gal(b1-4)GlcNAc(b1-3)Gal(b1-4)GlcNAc(b1-2)Man(a1-3)[Gal(b1-4)GlcNAc(b1-3)Gal(b1-4)GlcNAc(b1-2)Man(a1-6)]Man(b1-4)GlcNAc(b1-4)GlcNAc
# In short: as §1
# [16] = target: Gal(b1-4)GlcNAc(b1-3)Gal(b1-4)GlcNAc(b1-2)Man(a1-3)[Gal(b1-4)GlcNAc(b1-3)Gal(b1-4)GlcNAc(b1-2)Man(a1-6)]Man(b1-4)GlcNAc(b1-4)[Fuc(a1-6)]GlcNAc
# In short: as §1
# Gal3S(b1-3)GalNAc = target: Gal3S(b1-3)GalNAc
# In short: as §1
# [17] = target: Gal3S(b1-3)[Fuc(a1-4)]GlcNAc
# In short: as §1
# Gal6S(b1-3)GlcNAc6S = target: Gal6S(b1-3)GlcNAc6S
# In short: as §1
# Gal6S(b1-4)Glc = target: Gal6S(b1-4)Glc
# In short: as §1
# GalNAc3S(b1-4)GlcNAc3S = target: GalNAc3S(b1-4)GlcNAc3S
# In short: as §1
# Glc(b1-4)Glc = target: Glc(b1-4)Glc
# In short: as §1
# [18] = target: GlcNAc(a1-4)Gal(b1-3)GlcNAc
# In short: as §1
# [19] = target: GlcNAc(a1-4)Gal(b1-4)GlcNAc(b1-3)Gal(b1-4)Glc
# In short: as §1
# [20] = target: GlcNAc(b1-2)[GlcNAc(b1-4)]Man(a1-3)[GlcNAc(b1-4)][GlcNAc(b1-2)[GlcNAc(b1-6)]Man(a1-6)]Man(b1-4)GlcNAc(b1-4)[Fuc(a1-6)]GlcNAc
# In short: as §1
# [21] = target: GlcNAc(b1-3)Gal(b1-4)GlcNAc(b1-2)Man(a1-3)[GlcNAc(b1-3)Gal(b1-4)GlcNAc(b1-2)Man(a1-6)]Man(b1-4)GlcNAc(b1-4)GlcNAc
# In short: as §1
# [22] = target: GlcNAc(b1-3)Gal(b1-4)GlcNAc(b1-3)Gal(b1-4)GlcNAc(b1-2)Man(a1-3)[GlcNAc(b1-3)Gal(b1-4)GlcNAc(b1-3)Gal(b1-4)GlcNAc(b1-2)Man(a1-6)]Man(b1-4)GlcNAc(b1-4)GlcNAc
# In short: as §1
# [23] = target: GlcNAc(b1-3)Gal(b1-4)GlcNAc(b1-3)Gal(b1-4)GlcNAc(b1-3)Gal(b1-4)GlcNAc(b1-2)[GlcNAc(b1-3)Gal(b1-4)GlcNAc(b1-3)Gal(b1-4)GlcNAc(b1-3)Gal(b1-4)GlcNAc(b1-6)]Man(a1-6)[GlcNAc(b1-3)Gal(b1-4)GlcNAc(b1-3)Gal(b1-4)GlcNAc(b1-3)Gal(b1-4)GlcNAc(b1-2)Man(a1-3)]Man(b1-4)GlcNAc(b1-4)[Fuc(a1-6)]GlcNAc
# In short: as §1
# [24] = target: GlcNAc(b1-4)[GlcNAc(b1-6)]GalNAc
# In short: as §1
# [25] = target: Man(a1-3)[Man(a1-6)]Man(b1-4)GlcNAc(b1-4)GlcNAc
# In short: as §1
# [26] = target: Neu5Ac(a2-3)Gal(b1-3)GalNAc(b1-4)[Neu5Ac(a2-3)]Gal(b1-4)Glc
# In short: as §1
# [27] = target: Neu5Ac(a2-3)Gal(b1-3)GalNAc6S
# In short: as §1
# [28] = target: Neu5Ac(a2-3)Gal(b1-3)GlcNAc(b1-2)Man(a1-3)[Neu5Ac(a2-3)Gal(b1-3)GlcNAc(b1-2)Man(a1-6)]Man(b1-4)GlcNAc(b1-4)GlcNAc
# In short: as §1
# [29] = target: Neu5Ac(a2-3)Gal(b1-3)[GlcNAc(b1-6)]GalNAc
# In short: as §1
# [30] = target: Neu5Ac(a2-3)Gal(b1-4)GlcNAc(b1-2)Man
# In short: as §1
# [31] = target: Neu5Ac(a2-3)Gal(b1-4)GlcNAc(b1-3)Gal(b1-4)GlcNAc(b1-3)Gal(b1-4)GlcNAc(b1-2)Man(a1-3)[Neu5Ac(a2-3)Gal(b1-4)GlcNAc(b1-3)Gal(b1-4)GlcNAc(b1-3)Gal(b1-4)GlcNAc(b1-2)Man(a1-6)]GalNAc
# In short: as §1
# [32] = target: Neu5Ac(a2-3)Gal(b1-4)GlcNAc(b1-3)Gal(b1-4)GlcNAc(b1-3)GalNAc
# In short: as §1
# [33] = target: Neu5Ac(a2-3)Gal(b1-4)GlcNAc(b1-3)Gal(b1-4)[Fuc(a1-3)]GlcNAc
# In short: as §1
# [34] = target: Neu5Ac(a2-3)Gal(b1-4)[Fuc(a1-3)]GlcNAc(b1-2)Man
# In short: as §1
# [35] = target: Neu5Ac(a2-6)Gal(b1-4)GlcNAc(b1-2)Man(a1-3)[Neu5Ac(a2-3)Gal(b1-4)GlcNAc(b1-2)Man(a1-6)]Man(b1-4)GlcNAc(b1-4)GlcNAc
# In short: as §1
# [36] = target: Neu5Ac(a2-6)Gal(b1-4)GlcNAc(b1-2)Man(a1-3)[Neu5Ac(a2-6)Gal(b1-4)GlcNAc(b1-2)Man(a1-6)]Man(b1-4)GlcNAc(b1-4)GlcNAc
# In short: as §1
# [37] = target: Neu5Ac(a2-6)Gal(b1-4)GlcNAc(b1-2)Man(a1-6)[GlcNAc(b1-2)Man(a1-3)]Man(b1-4)GlcNAc(b1-4)GlcNAc
# In short: as §1
# [38] = target: Neu5Ac(a2-6)Gal(b1-4)GlcNAc(b1-3)Gal(b1-4)GlcNAc(b1-2)Man(a1-3)[Neu5Ac(a2-6)Gal(b1-4)GlcNAc(b1-3)Gal(b1-4)GlcNAc(b1-2)Man(a1-6)]GalNAc
# In short: as §1
# [39] = target: Neu5Ac(a2-6)Gal(b1-4)GlcNAc(b1-3)Gal(b1-4)GlcNAc(b1-3)[Neu5Ac(a2-6)Gal(b1-4)GlcNAc(b1-3)Gal(b1-4)GlcNAc(b1-6)]GalNAc
# In short: as §1
# Neu5Ac(a2-6)GalNAc = target: Neu5Ac(a2-6)GalNAc
# In short: as §1
# [40] = target: Neu5Ac(a2-6)GalNAc(b1-4)GlcNAc
# In short: as §1
# [41] = target: Neu5Ac(a2-8)Neu5Ac(a2-3)Gal(b1-4)Glc
# In short: as §1
# [42] = target: Neu5Ac(a2-8)Neu5Ac(a2-3)[GalNAc(b1-4)]Gal(b1-4)Glc
# In short: as §1
binder,measurement,setting,value
B1,glycan array binding signal (z-score),[1],5.97
same,glycan array binding signal (z-score),[2],7.05
same,glycan array binding signal (z-score),[3],2.4
same,glycan array binding signal (z-score),[4],-1.26
same,glycan array binding signal (z-score),[5],-0.298
same,glycan array binding signal (z-score),[6],-0.243
same,glycan array binding signal (z-score),[7],-0.328
same,glycan array binding signal (z-score),[8],-0.025
same,glycan array binding signal (z-score),[9],1.14
same,glycan array binding signal (z-score),[10],-0.479
same,glycan array binding signal (z-score),[11],0.016
same,glycan array binding signal (z-score),[12],-0.359
same,glycan array binding signal (z-score),[13],0.215
same,glycan array binding signal (z-score),[14],-0.708
same,glycan array binding signal (z-score),[15],3.15
same,glycan array binding signal (z-score),[16],2.39
same,glycan array binding signal (z-score),Gal3S(b1-3)GalNAc,1.7
same,glycan array binding signal (z-score),[17],-0.524
same,glycan array binding signal (z-score),Gal6S(b1-3)GlcNAc6S,3.01
same,glycan array binding signal (z-score),Gal6S(b1-4)Glc,-0.512
same,glycan array binding signal (z-score),GalNAc3S(b1-4)GlcNAc3S,0.081
same,glycan array binding signal (z-score),Glc(b1-4)Glc,-0.512
same,glycan array binding signal (z-score),[18],0.008
same,glycan array binding signal (z-score),[19],-0.491
same,glycan array binding signal (z-score),[20],0.317
same,glycan array binding signal (z-score),[21],2.18
same,glycan array binding signal (z-score),[22],2.59
same,glycan array binding signal (z-score),[23],0.217
same,glycan array binding signal (z-score),[24],-0.221
same,glycan array binding signal (z-score),[25],0.174
same,glycan array binding signal (z-score),[26],-1.29
same,glycan array binding signal (z-score),[27],0.427
same,glycan array binding signal (z-score),[28],7.19
same,glycan array binding signal (z-score),[29],-1.21
same,glycan array binding signal (z-score),[30],2.51
same,glycan array binding signal (z-score),[31],-0.725
same,glycan array binding signal (z-score),[32],-1.2
same,glycan array binding signal (z-score),[33],-0.112
same,glycan array binding signal (z-score),[34],0.103
same,glycan array binding signal (z-score),[35],2.79
same,glycan array binding signal (z-score),[36],0.398
same,glycan array binding signal (z-score),[37],0.365
same,glycan array binding signal (z-score),[38],-1.33
same,glycan array binding signal (z-score),[39],-0.68
same,glycan array binding signal (z-score),Neu5Ac(a2-6)GalNAc,2.17
same,glycan array binding signal (z-score),[40],-0.593
same,glycan array binding signal (z-score),[41],-0.815
same,glycan array binding signal (z-score),[42],-0.001
